This is an account of results in PubChem BioAssay.

The nature of this assay: small-molecule binders of probe aLefty1, primary screen, biochemical, small-molecule microarray, 635/667 nm fluorescence (AID 1153).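 Also: score merges spot fluorescence with signal-to-noise ratio from the scanned slide images.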 As to conditions: higher = more signal.
`O=C1C2C=CC(C(O)Cc3ccccc3)N(n3cnnc3)C2C(=O)N1Cc1ccccc1` (stereo not given) returned a composite z-score of 0.333.
In turn, `CCCC[C@@H]1C[C@H]1[C@@H](NC(=O)c1ccco1)c1ccc(-c2ccccc2)cc1` gave a composite z-score of 0.142.
With `C[C@@]1([C@@H](NC(=O)c2ccc(-c3ccccc3)cc2)c2ccc(Cl)cc2)C[C@H]1C1CCCCC1`, the composite z-score was 0.284.
Then `COC(=O)c1c(CC[C@@H](CO)NC(=O)NCCn2cc(C3(O)CCCC3)nn2)oc(C(C)=O)c1C(=O)OC`, with -0.403; and `CC1(C)C2C=C(C(O)C3C=CC4C(=O)NC(=O)C4N3Nc3ccc(Cl)cc3Cl)C[C@@H]1C2` (stereo not given in full), with 0.265.
Then `NC(=O)NCC#Cc1ccc2c(c1)[C@]1(C(=O)N2)[C@H](C(=O)Nc2nc3ccccc3s2)[C@H]2C(=O)O[C@H](c3ccccc3)[C@H](c3ccccc3)N2[C@@H]1c1ccccc1OCCO`, with 1.33.
Then `COC(=O)[C@@]1(Cc2ccc(F)cc2)[C@H]2c3cc(C(=O)N(C)C)n(Cc4cc(F)c(F)c(F)c4)c3C[C@H]2CN1C(=O)c1ccccc1`, with 0.5; and `[N-]=[N+]=NCc1ccccc1[C@@H]1OC(c2ccc(OCCCO)cc2)=N[C@]1(Cc1ccccc1)C(=O)NCC(O)CO` (stereo not given in full), with 0.484; and `COc1cc2c(cc1OC)CN(C(=O)[C@@H]1[C@H]3C(=O)O[C@H](c4ccccc4)[C@H](c4ccccc4)N3[C@H](c3ccc(O)cc3)[C@@]13C(=O)Nc1ccccc13)CC2`, with 0.154.
As for `[N-]=[N+]=Nc1ccccc1[C@H]1OC(c2ccc(OCCCO)cc2)=N[C@@]1(CCS(=O)(=O)c1ccccc1)C(=O)NCC(O)CO` (stereo not given in full), the composite z-score stood at 0.0919.
`O=C1NC(=O)C2C1C=CC(C(O)c1cccs1)N2Nc1ccc(Cl)cc1Cl` (stereo not given) returned a composite z-score of -0.012.
For `C=CCNC(=O)[C@H]1[C@@H]2C(=O)O[C@@H](c3ccccc3)[C@@H](c3ccccc3)N2[C@@H](c2ccccc2OCCO)[C@]12C(=O)Nc1ccc(C#CCCO)cc12`, the composite z-score was -0.133.
Next, `CC(C)C(CO)N1C(=O)[C@@H]2C3C(=O)OCCC/C=C\[C@H]3OC23C=CCN(CCN2CCOCC2)C(=O)[C@@H]13` (stereo not given in full): -0.07.
`CC(=O)n1cc(C(O)C2C=CC3C(=O)N(c4ccccc4)C(=O)C3N2Nc2ccc([N+](=O)[O-])cc2)c2ccccc21` (stereo not given) showed a composite z-score of 0.272.
`CCOC(=O)C[C@H]1[C@H](OC(=O)c2ccc(C(=O)c3ccccc3)cc2)[C@@H](NC(=O)c2ccc3ccccc3n2)c2cc(OCCCO)ccc2N1C(=O)c1ccccc1` returned a composite z-score of -0.0683.
Turning to `COc1ccc(C#Cc2ccc3c(c2)[C@]2(C(=O)N3)[C@H](C(=O)NC[C@H](O)c3ccccc3)[C@H]3C(=O)O[C@H](c4ccccc4)[C@H](c4ccccc4)N3[C@@H]2c2ccc(O)cc2)cc1`, the composite z-score was -0.0984.
The molecule `N#Cc1ccc(NN2C(C(O)C(c3ccccc3)c3ccccc3)C=CC3C(=O)N(c4ccccc4)C(=O)C32)cc1` (stereo not given) showed a composite z-score of 0.651.
The molecule `Cc1ccccc1C(O)C1C=CC2C(=O)N(c3ccccc3)C(=O)C2N1Nc1ccc(C(C)C)cc1` (stereo not given) displayed a composite z-score of 0.317.
The molecule `CO[C@H]1O[C@H](CO)[C@@H](OC(=O)Nc2cccc(F)c2)[C@H](OC(=O)Nc2ccccc2)[C@@H]1OC(=O)Nc1ccccc1` yielded a composite z-score of 0.22.
Then `C=CCOC(=O)[C@H]1[C@@H]2C(=O)O[C@@H](c3ccccc3)[C@@H](c3ccccc3)N2[C@@H](c2ccc(OCCOC(=O)[C@H]3C[C@H]4C(=O)N[C@@H](CCCCNC(C)=O)C(=O)N4[C@H]3c3ccc(O)cc3)cc2)[C@]12C(=O)Nc1ccc(I)cc12`, with 0.204; and `Cc1nc2cc(Br)ccc2c(=O)o1`, with 0.442; and `CCCC[C@H]1OB(O)C[C@H]2C1=C(COC)Cn1c(=O)n(-c3ccccc3)c(=O)n12`, with -0.101.
Next, `COc1ccc([Si](C)(C)[C@@H]2[C@@H](CCO)O[C@]3(C(=O)N(Cc4ccc(N(C=O)c5ccccc5)cc4)c4ccccc43)[C@H]2C)cc1`: -0.06.
`CC(C)[Si](C#Cc1ccc(Oc2ccccc2)cc1)(O[Si](C#Cc1ccc(Oc2ccccc2)cc1)(C(C)C)C(C)C)C(C)C` returned a composite z-score of -0.103.
Take `CN1C=C(C(=O)OCCS(C)(=O)=O)C(C(=O)OCCS(C)(=O)=O)=CC(c2ccc(CO)cc2)=CC1C1CC1` (stereo not given): the composite z-score is -0.147.
Then `COc1ccc(CCNC(=O)[C@@]2(Sc3ccc(C)cc3)CC(=O)N(C(C)C)[C@@H]2c2ccc(CO)cc2I)cc1`, with -0.104.
`CC1(C)[C@@H]2CC(C(O)C3C=CC4C(=O)N(c5ccccc5)C(=O)C4N3Nc3ccc([N+](=O)[O-])cc3)=C[C@H]1C2` (stereo not given in full) displayed a composite z-score of 0.404.
Next, `NC(=O)NCC#Cc1ccc2c(c1)[C@]1(C(=O)N2)[C@H](c2ccccc2OCCO)N2[C@H](c3ccccc3)[C@H](c3ccccc3)OC(=O)[C@H]2[C@@H]1C(=O)Nc1nc2ccccc2s1`: 0.0692; `COC(=O)C(CC#Cc1ccc2c(c1)[C@]1(C(=O)N2)[C@H](C(=O)Nc2nc3ccccc3s2)[C@H]2C(=O)O[C@H](c3ccccc3)[C@H](c3ccccc3)N2[C@@H]1c1ccc(O)cc1)C(=O)OC`: 0.0809; `C=CCC(OC(C)=O)[C@@H]1[C@@H](N(Cc2ccc(-c3cccc(C(F)(F)F)c3)o2)C(=O)c2ccc(C)cc2)c2cc(OCCCO)ccc2N1C(=O)Cc1ccc2ccccc2c1` (stereo not given in full): -0.0035.
Then `O=C1O[C@H](c2ccccc2)[C@H](c2ccccc2)N2[C@H]1[C@@H](C(=O)N1CCCCCCC1)[C@]1(C(=O)Nc3ccc(C#CC4=CCCCC4)cc31)[C@H]2c1ccc(OCCO)cc1`, with 2.88; and `CCCCCN1CC=CC23O[C@@H]4C=CCCOC(=O)C4[C@H]2C(=O)N(CCCCCO)[C@@H]3C1=O` (stereo not given in full), with -0.0984.
Then `COCCCNC(=O)[C@]1(CCC(=O)OC(C)(C)C)N=C(c2ccc(OCCCO)cc2)O[C@@H]1c1ccccc1CN=[N+]=[N-]`, with 1.06; and `O=C1c2ccccc2[C@](Cc2ccccc2I)(C(=O)NCCN2CCOCC2)[C@H](c2ccc(CO)cc2)N1C1CCCCC1`, with 0.373.
`COc1ccc([Si](C)(C)[C@H]2[C@H](CCO)O[C@@]3(C(=O)N(Cc4ccc(N(C=O)c5ccccc5)cc4)c4ccccc43)[C@@H]2C)cc1` registered a composite z-score of 0.0406.
